Rab9 promoter act = Rab9 promoter activation. hit rate 2.8% among 320,000. Huh7 Rab9 promoter-luciferase reporter, luminescence, 24 h. AID 485297. Potency, µM (highest dose often 9.22 µM), for inactives: at the highest dose activation, negative = inhibition, actives largely listed as activators; also: % of control where 0% means no effect; nearly all actives have a fitted effect of over 60% in size
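Stable Rab9-luc Huh7, 1500 cells/well, 2 h settle; cmpd in DMSO, 24 h, 37 °C/5% CO2; luciferase reagent 10 min RT; luminescence.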
ELG1 genotoxic = inducers of genotoxicity in HEK293T ELG1-luciferase cells; HEK293T ELG1-luciferase reporter, luminescence, 16 h; Potency, µM (highest dose often 46 µM), inactives show top-dose activity change, positive = activation, actives largely listed as activators; hit rate 1.3% among 330,000; also: % of control where 0% means no effect; nearly all actives have a fitted effect of over 60% in size
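After overnight (16 hr) compound treatment at 37 °C, ELG1-luciferase HEK293T cells were lysed with ONE-Glo; luminescence quantified 30 min later at room temperature.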
SMN2 splice up = enhancers of SMN2 splice variant expression; HEK293 SMN2-luciferase splicing reporter, luminescence, 30-36 h; Potency, µM (highest dose often 46.1 µM), without a hit: at the highest dose activity change, positive = activation, most hits filed as activators; hit rate 2.8% among 210,000; AID 1458; also: % of control where 0% means no effect; nearly all actives have a fitted effect of over 55% in size
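HEK293 cells carry an SMN2 minigene-luciferase reporter in which exon 7 inclusion puts luciferase in frame. Cells were seeded at 2000 cells/well, attached for 10-12 hours, then exposed to compounds for 30-36 hours at 37C before ONE-Glo luminescence.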
NPC1 promoter act = activates the NPC1 promoter. Huh7 NPC1 promoter luciferase reporter, 24 h. Potency, µM (doses to about 9.22 µM), inactives show at the top dose activation, usual class: activators. hit rate 2.4% among 320,000. AID 485313; also: % of control where 0% means no effect; nearly all actives have a fitted effect of over 60% in size
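Quantitative HTS used a cell-based reporter: Huh7 cells stably bearing the NPC1 promoter upstream of luciferase were treated with compounds for 24 h, and promoter activation was read as luminescence.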
FLuc modulator = firefly luciferase modulation, counter-screen for miR-21 project | Potency, µM (doses to about 57.5 µM), for the others: at the highest dose activity change, negative = inhibition, most hits filed as inhibitors | hit rate 6.9% among 360,000 | P08659 | purified FLuc, Km substrates, luminescence inhibition;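 also: plate controls were vehicle for no effect and reference inhibitor for full effect; nearly all actives have a fitted effect of over 55% in size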
Target sequence (P08659 whole entry, looked up): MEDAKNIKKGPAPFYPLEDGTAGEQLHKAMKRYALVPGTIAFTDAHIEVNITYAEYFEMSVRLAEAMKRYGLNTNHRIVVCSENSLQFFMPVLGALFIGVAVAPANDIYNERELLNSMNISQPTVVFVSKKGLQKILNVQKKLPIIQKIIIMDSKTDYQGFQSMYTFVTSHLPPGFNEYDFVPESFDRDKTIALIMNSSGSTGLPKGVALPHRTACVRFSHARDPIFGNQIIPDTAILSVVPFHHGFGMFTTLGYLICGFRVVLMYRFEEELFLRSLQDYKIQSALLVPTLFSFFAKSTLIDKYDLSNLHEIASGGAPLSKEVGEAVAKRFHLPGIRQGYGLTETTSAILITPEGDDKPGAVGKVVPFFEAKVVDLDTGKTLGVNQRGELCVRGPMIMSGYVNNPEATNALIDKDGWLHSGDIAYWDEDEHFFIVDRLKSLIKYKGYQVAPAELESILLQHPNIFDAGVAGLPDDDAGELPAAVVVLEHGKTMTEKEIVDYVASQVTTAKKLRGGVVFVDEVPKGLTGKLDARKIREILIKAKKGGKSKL
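Biochemical qHTS of compounds, final roughly 60 µM downward over six points, against 10 nM purified firefly luciferase using Km concentrations of substrates (10 uM D-luciferin, 10 uM ATP) in Tris acetate pH 7.5 buffer; luminescence output.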
Luc counter = Kinase-Glo luciferase inhibition (counter-screen). AID 1379. Kinase-Glo luciferase, ATP luminescence, 8 min. Potency, µM (titrated, usually from 38.3 µM), inactives show top-dose activity change, negative = inhibition, most hits filed as inhibitors. Q27757. hit rate 0.28% among 200,000; also: % is scaled to controls: 0 for no effect and ±100 for the full control effect; nearly all actives have a fitted effect of over 60% in size
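Recombinant Kinase-Glo luciferase, 10 uM ATP (linear range), luciferin; imidazole pH 7.2 / KCl / MgCl2 / Tween / BSA buffer; 8 min RT; luminescence.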
* = called active by the depositor; ? = inconclusive; · = no result shown; [ ] = another dose, or the depositor's remark. Sampled rows, rich in hits. Any-hit rate of the full collection: about 7.4%. Calls follow the shape of the dose curve; as a rule, active = well fitted curve in the direction sought with a large enough effect; inconclusive = small, poorly fitted or top-dose-only effect, or another doubt; inactive = no such curve, though single readings can be large; an effect the other way counts as inactive or inconclusive. Potency is read from the fitted curve at half-maximal effect.

SMILES	Rab9 promoter act	ELG1 genotoxic	SMN2 splice up	NPC1 promoter act	FLuc modulator	Luc counter
CCOc1cccc(/C=N/NC(=S)Nc2ccccc2[N+](=O)[O-])c1O	1%	0.37µM*	-81%	5%	?	-1%
O=C(Cc1ccc(Cl)cc1)NC1CC(=O)N(c2ccc3c(c2)OCCO3)C1 (stereo not given)	·	·	·	·	-1%	·
N/C(=N\OC(=O)c1cccnc1)c1ccccc1Cl	20%	3%	-33%	23%	17µM*	-6%
CN(C)C=C1C(=O)c2ccccc2C1=O	-8%	8%	?	-3%	0%	-1%
COc1cc2c(C#N)c(N3CCc4ccccc4C3)nc(N)c2c(N)n1	0%	13%	27%	10%	21µM*	0%
CC(=O)N1CCN(c2ccc(NC(=O)c3ccccc3Cl)cc2)CC1	2%	1%	·	1%	-4%	·
CCOC(=O)N1CCc2c(sc3c2c(=O)n(Cc2ccccc2)c(=O)n3Cc2ccccc2Cl)C1	·	·	9%	·	3%	·
CCOC(=O)c1ccc(N)cc1	1%	?	13%	1%	3%	-4%
CC(C)(C)c1ccc(C(=O)NNC(=O)CCC(=O)Nc2ccccc2)cc1	6%	17%	·	11%	3.4µM*	·
O=C(Cc1ccccc1)Nc1cccc(-c2nnc(-c3ccco3)o2)c1	5%	0%	7%	0%	-17%	-4%
N#CCC(=O)Nc1ccc(C(=O)OCC(=O)c2ccc3c(c2)OCCO3)cc1	?	12%	-5%	?	11µM*	0%
COc1cccc(CC(=O)Nc2ccc3nc(N4CCC(C)CC4)cc(C)c3c2)c1	·	·	-18%	·	-13%	·
CC(C)(C)n1ncc2c(=O)n(Cc3ccc(Cl)c(SC(F)(F)F)c3)cnc21	·	·	·	·	-1%	·
Cc1ccc(-c2cc(C(=O)N3CCCc4ccccc43)c3ccccc3n2)cc1	1%	?	-17%	9%	3.4µM*	-11%
CCOc1cc(-c2ccccc2)nc(N)n1	?	22%	0%	?	?	-13%
O=C(COC(=O)c1cnccn1)c1ccc(Cl)cc1	0%	2%	3%	-5%	19µM*	-4%
Cc1nn(-c2ccccc2)c(N)c1N=Nc1ccc2ccccc2c1	3.5µM*	?	13µM*	?	11µM*	1%
COc1ccc(C)cc1NC(=O)c1sc2nc(-c3ccc(F)cc3)cn2c1C	·	·	·	·	3%	·
[O-][n+]1c(CN2CCCCC2)nc2cccc3c2c1-c1ccccc1-3	·	·	10%[9.22 µM]	·	·	-7%[7.66 µM]
COc1ccc(-c2cc(C(=O)NNC(=O)c3csc(N4CCOCC4)n3)c3ccccc3n2)cc1	2%	-24%	·	-2%	12µM*	·
Cc1ccc(Cl)cc1Nc1nc(-c2sc(NC(=O)c3ccccc3)nc2C)cs1	-6%	0%	-16%	-7%	-17%	-10%
c1ccc(N2CCN(c3cnc4ccccc4n3)CC2)cc1	1.1µM*	1%	3.5µM*	1.6µM*	3.4µM*	-7%
Cc1ccc(-c2ccc(/C=C(\C#N)C(N)=S)n2C)cc1	?	16%	·	?	4.8µM*	·
CCCCC1(C)OC(=O)C(=Cc2ccc(-c3ccc(Cl)c(C(=O)O)c3)o2)C(=O)O1 (stereo not given)	-2%	0%	·	3%	?	·
N=C1S/C(=C\c2ccc(-c3ccccc3C(=O)O)o2)C(=O)N1c1ccc2c(c1)OCO2	-11%	0%	·	-4%	9.5µM*	·
SMILES	Rab9 promoter act	ELG1 genotoxic	SMN2 splice up	NPC1 promoter act	FLuc modulator	Luc counter
O=C1CCCC2=C1Sc1ccc(Cl)cc1N2	6%	-4%	·	3%	-9%	·
Cc1cc(C)c2nc(N3CCCC(C(=O)NCc4cccc(Cl)c4)C3)sc2c1 (stereo not given)	·	·	15%	·	?	·
C=CCn1c(C)cc(C(=O)COC(=O)c2ccc(N)c([N+](=O)[O-])c2)c1C	1.3µM*	2.6µM*	13µM*	4µM*	3µM*	-1%
CC(=O)c1ccc(NC(=O)C2=CC(c3ccc(C)cc3)=NS(=O)(=O)N2C)cc1	·	·	·	·	-1%	·
CCOc1ccc(C(c2c(C)[nH]n(-c3ccccc3)c2=O)c2c(C)[nH]n(-c3ccccc3)c2=O)cc1OC	·	·	-1%	·	3µM*	·
COc1ccc(-c2noc(Cc3ccccc3OC)n2)cc1	22%	?	-12%	24%	?	-5%
Cc1cc(C)c2c(=O)cc(C(=O)Nc3c(C)n(C)n(-c4ccccc4)c3=O)oc2c1	·	·	16%	·	-2%	·
Oc1ccc(N=Nc2n[nH]c(-c3ccc(Br)cc3)n2)cc1	-9%	6%	16µM*	12%	7.6µM*	1%
Cc1ccc2oc(C(=O)N(C)Cc3ccc(C)o3)c(C)c2c1	12%	12%	·	9%	27µM*	·
COc1ccc(-c2noc(-c3cc(C(C)C)[nH]n3)n2)cc1	·	·	·	·	21µM*	·
Fc1ccc(-c2nnc(-c3ccc(Cl)cc3)o2)cc1	0.79µM*	6.5µM*	?	2µM*	2.7µM*	-4%
CC(C)Oc1ccc(CNC(=O)CCCN2C(=O)c3cccnc3Oc3ccc(Cl)cc32)cc1	·	·	·	·	0%	·
CC1(C)C(=O)C(c2ccccc2)=C2CN3C(=O)N(CCc4ccccc4)C(=O)C3(Cc3ccc(C(F)(F)F)cc3)C=C21 (stereo not given)	·	·	-17%	·	·	-5%
COc1ccc(-c2cn(Cc3ccc(C(N)=O)cc3)c(-c3ccncc3)n2)cc1	2.5µM*	?	·	3.2µM*	2.4µM*	·
Cc1ccc(CN2C(=O)C(O)(CC(=O)c3ccc(C)cc3)c3ccccc32)cc1 (stereo not given)	·	·	-8%	·	?	·

Screening results deposited in PubChem BioAssay by National Center for Advancing Translational Sciences (NCATS).
